{"source": "PubChem BioAssay AID1259343", "about": "(VanderVen Lab, College of Veterinary Medicine, Cornell …, 2017)", "note": "Hit rate of the full screen: of about 6,200 compounds, about 2,900 (47%) were called active. The set was probably picked from earlier hits. The list shows a part of the results. Unmarked numbers belong to inactive results. Cut-off read from the data, not from the text of the source: active = inhibition above about 50%; inactive = the rest."}
{"assay": "Mycobacterium tuberculosis growth inhibition, primary screen (AID 1259343)", "conditions": "inhibition: at 10 µM, stronger effect = higher value; outcome: 10 uM"}
{"smiles": "Cc1nn(CC(O)COc2ccc3c(c2)CCC3)c(C)c1C", "note": "(stereo unspecified)", "inhibition": "74.7% (active)"}
{"smiles": "COC(=O)c1ccc(COc2ccc(C3C4=C(Nc5nnnn53)C(C(C)(C)C)CCC4)cc2)cc1", "note": "(stereo unspecified)", "inhibition": "88.6% (active)"}
{"smiles": "CCCCCCC(=O)NN=Cc1ccc([N+](=O)[O-])cc1", "inhibition": "77.5% (active)"}
{"smiles": "O=C(Nc1ncc(Cl)s1)C1CC1c1ccco1", "note": "(stereo unspecified)", "inhibition": "86.5% (active)"}
{"smiles": "COCCCn1c(-c2ccc(C)cc2)nc2oc3ccccc3c(=O)c2c1=O", "inhibition": "9.29%"}
{"smiles": "O=c1nc(/C=C/c2ccc(Br)cc2)cc(C(F)(F)F)[nH]1", "inhibition": "100% (active)"}
{"smiles": "OC1(c2ccc(OCc3ccccc3)cc2)CCOCC1", "inhibition": "30.5%"}
{"smiles": "CCCN1CCCc2cc(CCNS(=O)(=O)Cc3cccc(C)c3)ccc21", "inhibition": "31.9%"}
{"smiles": "Nc1ccccc1Sc1c[nH]c2ccccc12", "inhibition": "46.1%"}
{"smiles": "O=C1c2ccccc2S(=O)(=O)N1c1ccc(Cl)cc1", "inhibition": "60.5% (active)"}
{"smiles": "Fc1ccc(OCc2noc(-c3cccs3)n2)c(Br)c1", "inhibition": "-15.9%"}
{"smiles": "CC(=O)NC(c1ccccc1)(c1ccccc1)C(F)(F)F", "inhibition": "7.55%"}
{"smiles": "CCc1cc(=O)[nH]c(-n2nc(C)cc2NC(=O)c2ccco2)n1", "inhibition": "100% (active)"}
{"smiles": "CC(C)=CCCC(C)CCNCCc1ccco1", "note": "(stereo unspecified)", "inhibition": "-15%"}
{"smiles": "Cc1nc(NC(=O)CNC(=O)Cc2cccc(F)c2)sc1SCC#N", "inhibition": "81.8% (active)"}
{"smiles": "O=C(Nc1ccc2ccccc2n1)C1CC2CCC1C2", "note": "(stereo unspecified)", "inhibition": "45.8%"}
{"smiles": "CCOc1ccc(OCCOc2ccccc2)cc1", "inhibition": "92.8% (active)"}
{"smiles": "COc1ccc(OCCN2C(=O)CN(/C=C/c3ccccc3)C2=O)cc1", "inhibition": "-5.21%"}
{"smiles": "c1cnc(NCc2cccnc2N2CCc3ccccc3C2)nc1", "inhibition": "36.6%"}
{"smiles": "N#CC(C#N)=NNc1ccccc1", "inhibition": "-41.6%"}
{"smiles": "CN(C)C(=O)c1ccc(-c2cnc3c(c2)CCN3CCCc2ccccc2)cc1", "inhibition": "33.1%"}
{"smiles": "CN(Cc1cnc2ccccn12)C(=O)c1cc(COc2cncc(Cl)c2)on1", "inhibition": "62.9% (active)"}
{"smiles": "O=S(=O)(c1cc(Br)ccc1Br)N1CCC1c1ccccc1", "note": "(stereo unspecified)", "inhibition": "77.1% (active)"}
{"smiles": "CN(Cc1ccc(-c2ccc(Cl)cc2)o1)C(=O)CNC(=O)c1ccccc1", "inhibition": "72.2% (active)"}
{"smiles": "CCCc1cc(=O)[nH]c(-n2nc(C)cc2NC(=O)Cc2ccc(OCC)cc2)n1", "inhibition": "-19.4%"}
{"smiles": "c1ccc(-c2cc(CSc3nnnn3C3CC3)no2)cc1", "inhibition": "84.1% (active)"}
{"smiles": "O=S(=O)(CCNc1ccc(Br)cc1)c1ccc(Cl)cc1", "inhibition": "93.3% (active)"}
{"smiles": "CN=c1scc(-c2ccco2)n1N=Cc1cc(Br)c(O)c(OC)c1", "inhibition": "82.5% (active)"}
{"smiles": "COCCNc1ncnc2c1c(-c1ccccc1)cn2-c1cccc(Cl)c1", "inhibition": "42.5%"}
{"smiles": "CN=c1scc(-c2ccc(F)cc2)n1N=Cc1cccc(Br)c1", "inhibition": "70.2% (active)"}
{"smiles": "CN(C)c1c(Cl)cccc1NC(=O)c1cc(C2CC2)[nH]n1", "inhibition": "19.5%"}
{"smiles": "Cn1c(=NN=C2CCCc3ccccc32)sc2ccccc21", "inhibition": "85.9% (active)"}
{"smiles": "Cc1cc(N)n(-c2cc(C(F)(F)F)ccc2Cl)n1", "inhibition": "0.14%"}
{"smiles": "Cc1ccc(NC(=O)CN2CCc3ccccc32)cc1F", "inhibition": "54.7% (active)"}
{"smiles": "O=C(O)CCN(Cc1ccco1)c1nc(-c2cccc(Br)c2)nc2ccccc12", "inhibition": "2.99%"}
{"smiles": "COCCCNC(=O)c1nn(-c2ccc(F)cc2)c2ncccc12", "inhibition": "42.3%"}
{"smiles": "Cc1cc(=O)[nH]c(-n2nc(C3CC3)cc2NC(=O)c2ccccc2Cl)n1", "inhibition": "101% (active)"}
{"smiles": "O=C(NCC(F)(F)F)c1cccc(Oc2ccccc2)c1", "inhibition": "74.4% (active)"}
{"smiles": "CC1CCC(C(C)C)C(OC(=O)COC(=O)c2ccc([N+](=O)[O-])o2)C1", "note": "(stereo unspecified)", "inhibition": "10.8%"}
{"smiles": "CCCc1cc(NC)n2ncc(-c3ccccc3)c2n1", "inhibition": "-27.3%"}
{"smiles": "CSCCCNC(=S)Nc1ccc(N2CCOCC2)cc1", "inhibition": "20.7%"}
{"smiles": "CCCc1cc(=O)[nH]c(-n2nc(C)cc2NC(=O)c2cc(OCC)c(OCC)c(OCC)c2)n1", "inhibition": "100% (active)"}
{"smiles": "CCOC(=O)c1c(NC(=O)c2c(F)c(F)c(F)c(F)c2F)sc2c1CCN(c1ccc(Cl)nc1)C2", "inhibition": "61.8% (active)"}
{"smiles": "Cc1ccn2c(=O)nc(SCc3ccc(Cl)cc3Cl)nc2c1", "inhibition": "31.1%"}
{"smiles": "Cc1ccc(-c2nnn(Cc3cc(C)on3)n2)cc1", "inhibition": "57.2% (active)"}
{"smiles": "CC(OC(=O)c1ccco1)C(=O)Nc1ccc(OC(F)F)c(Cl)c1", "note": "(stereo unspecified)", "inhibition": "4.36%"}
{"smiles": "CC(C)c1ccc(-n2nnnc2SCC(N)=O)cc1", "inhibition": "32.2%"}
{"smiles": "O=C(C=Cc1ccco1)NC12CC3CC(CC(C3)C1)C2", "inhibition": "67.6% (active)"}
{"smiles": "Clc1ccc(Cn2ncc3c(N4CCN(c5cccc(Cl)c5)CC4)ncnc32)cc1", "inhibition": "14.4%"}
{"smiles": "CN(CC(=O)Nc1ccc(Cl)cc1Cl)Cc1ccsc1", "inhibition": "34.7%"}
{"smiles": "Cc1ccc(Cl)cc1NC(=O)CN1CCc2ccccc2C1", "inhibition": "91.4% (active)"}
{"smiles": "CC(Cc1ccccc1Cl)NC(=O)c1ccccn1", "note": "(stereo unspecified)", "inhibition": "70.5% (active)"}
{"smiles": "CN(C)c1ccc(CN(C)S(=O)(=O)Cc2ccccc2)cc1", "inhibition": "30.6%"}
{"smiles": "CC(C)Cc1ccc(C(C)NC(=O)Cn2ccsc2=O)cc1", "note": "(stereo unspecified)", "inhibition": "92.5% (active)"}
{"smiles": "CCC1=NOC(c2nc3sc(C(C)(C)C)cc3c(=O)[nH]2)C1", "note": "(stereo unspecified)", "inhibition": "25.8%"}
{"smiles": "CCCc1cc(=O)[nH]c(-n2nc(C)cc2NC(=O)c2cccc(F)c2)n1", "inhibition": "100% (active)"}
{"smiles": "O=C(NN=C1C(=O)c2cccc3cccc1c23)NC1CCCCC1", "inhibition": "-1.18%"}
{"smiles": "O=C(Cc1ccccc1O)N1CCc2cc(Br)ccc21", "inhibition": "23.1%"}
{"smiles": "CCc1c(C)nc(-n2nc(C)cc2NC(=O)c2ccc(OC)cc2)[nH]c1=O", "inhibition": "99.8% (active)"}
{"smiles": "CCCc1nc2oc3cc(OC)ccc3c(=O)c2c(=O)n1CCc1ccccc1", "inhibition": "4.8%"}
{"smiles": "CN1CCc2c(sc(NC(=O)c3ccc(F)cc3)c2-c2nc3ccccc3s2)C1", "inhibition": "31.8%"}
{"smiles": "c1ccc2c(c1)CN1CCCC1=N2", "inhibition": "101% (active)"}
{"smiles": "O=c1c(-c2ccc3c(c2)OCCO3)c(C(F)(F)F)oc2cc(O)ccc12", "inhibition": "104% (active)"}
{"smiles": "CC(C)=CCC/C(C)=C/C(=O)NCc1ccccn1", "inhibition": "-13%"}
{"smiles": "CC1(Cc2ccccc2F)C(=O)Nc2ccc(-c3cccnc3)cc21", "note": "(stereo unspecified)", "inhibition": "55.3% (active)"}
{"smiles": "O=S(=O)(Nc1nc2c(ccc3ccccc32)s1)c1ccc(Cl)s1", "inhibition": "22.8%"}
{"smiles": "Ic1ccc(Nc2nc3nonc3nc2NCc2ccco2)cc1", "inhibition": "101% (active)"}
{"smiles": "O=S(=O)(Nc1ccc(OC(F)F)c(Cl)c1)c1ccc(Cl)s1", "inhibition": "79.2% (active)"}
{"smiles": "CCOc1ccc(Br)c(C=Nc2ccc3oc(=O)ccc3c2)c1O", "inhibition": "81.3% (active)"}
{"smiles": "CCC(NC(=O)Nc1ccc(-c2csnn2)cc1)c1nccs1", "note": "(stereo unspecified)", "inhibition": "-4.07%"}
{"smiles": "O=C(NC1CC1)c1ccc(Oc2ccc(Br)cc2)nc1", "inhibition": "16.1%"}
